The source of these data is ChEMBL document CHEMBL5308504, “Tm Shift (DSF) assay results for EUbOPEN Chemogenomics Library” (2023).

Conditions in all cases: Compound concentration 20.0 uM, Protein concentration 2.0 uM, Result type QC Liability
Experiment [1] concerns the target Tyrosine-protein kinase ABL1 (Homo sapiens) (UniProt P00519).
The target of experiment [2] is Cyclin-dependent kinase 2 (Homo sapiens) (UniProt P24941).
Experiment [3] deals with Casein kinase I isoform delta (Homo sapiens) (UniProt P48730).
Casein kinase I isoform delta (Homo sapiens), sequence (P48730 whole entry, looked up, canonical isoform): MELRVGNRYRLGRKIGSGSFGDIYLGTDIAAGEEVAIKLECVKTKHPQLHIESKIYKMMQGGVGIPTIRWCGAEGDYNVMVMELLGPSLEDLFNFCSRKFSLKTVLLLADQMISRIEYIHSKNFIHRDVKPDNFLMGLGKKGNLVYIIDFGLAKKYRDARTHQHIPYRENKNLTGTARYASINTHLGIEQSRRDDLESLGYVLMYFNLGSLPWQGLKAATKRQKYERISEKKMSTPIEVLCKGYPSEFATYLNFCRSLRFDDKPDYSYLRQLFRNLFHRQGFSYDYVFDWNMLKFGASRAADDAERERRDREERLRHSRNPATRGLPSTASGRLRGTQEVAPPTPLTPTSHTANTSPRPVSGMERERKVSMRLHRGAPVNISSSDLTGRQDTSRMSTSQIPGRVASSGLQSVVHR
In experiment [4] the target is Glycogen synthase kinase-3 beta (Homo sapiens) (UniProt P49841).
Glycogen synthase kinase-3 beta (Homo sapiens), sequence (P49841 whole entry, looked up): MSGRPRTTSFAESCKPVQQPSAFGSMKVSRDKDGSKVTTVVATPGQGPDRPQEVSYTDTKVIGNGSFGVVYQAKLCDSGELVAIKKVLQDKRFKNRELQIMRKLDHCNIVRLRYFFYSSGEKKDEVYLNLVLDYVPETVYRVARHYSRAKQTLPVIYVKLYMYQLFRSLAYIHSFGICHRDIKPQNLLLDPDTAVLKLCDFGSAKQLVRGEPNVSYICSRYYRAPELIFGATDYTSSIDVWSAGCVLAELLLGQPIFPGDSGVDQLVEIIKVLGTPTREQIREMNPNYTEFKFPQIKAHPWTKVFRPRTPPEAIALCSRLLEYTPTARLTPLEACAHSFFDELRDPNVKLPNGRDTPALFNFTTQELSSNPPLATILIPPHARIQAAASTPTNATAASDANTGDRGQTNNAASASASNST
For experiment [5], the target named is Mitogen-activated protein kinase 1 (Homo sapiens) (UniProt P28482).
Mitogen-activated protein kinase 1 (Homo sapiens), sequence (P28482 whole entry): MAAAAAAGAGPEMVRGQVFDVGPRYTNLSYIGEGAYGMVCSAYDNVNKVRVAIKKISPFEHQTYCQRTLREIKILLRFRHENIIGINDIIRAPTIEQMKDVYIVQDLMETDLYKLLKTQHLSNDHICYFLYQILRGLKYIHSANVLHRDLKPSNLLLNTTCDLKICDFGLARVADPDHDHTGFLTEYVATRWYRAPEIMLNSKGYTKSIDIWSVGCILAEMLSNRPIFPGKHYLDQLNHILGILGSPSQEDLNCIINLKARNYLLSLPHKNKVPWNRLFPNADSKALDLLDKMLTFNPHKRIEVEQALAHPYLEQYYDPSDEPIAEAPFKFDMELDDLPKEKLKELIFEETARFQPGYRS
Experiment [6] concerns the target T1, Aurora kinase A (Homo sapiens) (UniProt O14965).
T1 sequence (whole entry): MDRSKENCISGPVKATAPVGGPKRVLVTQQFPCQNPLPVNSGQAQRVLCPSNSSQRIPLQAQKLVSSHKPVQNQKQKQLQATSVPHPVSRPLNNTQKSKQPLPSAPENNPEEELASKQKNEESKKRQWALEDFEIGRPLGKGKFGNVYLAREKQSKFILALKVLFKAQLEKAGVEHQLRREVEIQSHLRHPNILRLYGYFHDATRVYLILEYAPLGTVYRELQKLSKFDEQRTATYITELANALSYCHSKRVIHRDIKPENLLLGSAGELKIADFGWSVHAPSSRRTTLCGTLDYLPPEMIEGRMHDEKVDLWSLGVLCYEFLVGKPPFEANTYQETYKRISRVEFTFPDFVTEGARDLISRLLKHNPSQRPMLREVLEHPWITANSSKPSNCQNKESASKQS

Tyrosine-protein kinase ABL1 (Homo sapiens), sequence (P00519 whole entry): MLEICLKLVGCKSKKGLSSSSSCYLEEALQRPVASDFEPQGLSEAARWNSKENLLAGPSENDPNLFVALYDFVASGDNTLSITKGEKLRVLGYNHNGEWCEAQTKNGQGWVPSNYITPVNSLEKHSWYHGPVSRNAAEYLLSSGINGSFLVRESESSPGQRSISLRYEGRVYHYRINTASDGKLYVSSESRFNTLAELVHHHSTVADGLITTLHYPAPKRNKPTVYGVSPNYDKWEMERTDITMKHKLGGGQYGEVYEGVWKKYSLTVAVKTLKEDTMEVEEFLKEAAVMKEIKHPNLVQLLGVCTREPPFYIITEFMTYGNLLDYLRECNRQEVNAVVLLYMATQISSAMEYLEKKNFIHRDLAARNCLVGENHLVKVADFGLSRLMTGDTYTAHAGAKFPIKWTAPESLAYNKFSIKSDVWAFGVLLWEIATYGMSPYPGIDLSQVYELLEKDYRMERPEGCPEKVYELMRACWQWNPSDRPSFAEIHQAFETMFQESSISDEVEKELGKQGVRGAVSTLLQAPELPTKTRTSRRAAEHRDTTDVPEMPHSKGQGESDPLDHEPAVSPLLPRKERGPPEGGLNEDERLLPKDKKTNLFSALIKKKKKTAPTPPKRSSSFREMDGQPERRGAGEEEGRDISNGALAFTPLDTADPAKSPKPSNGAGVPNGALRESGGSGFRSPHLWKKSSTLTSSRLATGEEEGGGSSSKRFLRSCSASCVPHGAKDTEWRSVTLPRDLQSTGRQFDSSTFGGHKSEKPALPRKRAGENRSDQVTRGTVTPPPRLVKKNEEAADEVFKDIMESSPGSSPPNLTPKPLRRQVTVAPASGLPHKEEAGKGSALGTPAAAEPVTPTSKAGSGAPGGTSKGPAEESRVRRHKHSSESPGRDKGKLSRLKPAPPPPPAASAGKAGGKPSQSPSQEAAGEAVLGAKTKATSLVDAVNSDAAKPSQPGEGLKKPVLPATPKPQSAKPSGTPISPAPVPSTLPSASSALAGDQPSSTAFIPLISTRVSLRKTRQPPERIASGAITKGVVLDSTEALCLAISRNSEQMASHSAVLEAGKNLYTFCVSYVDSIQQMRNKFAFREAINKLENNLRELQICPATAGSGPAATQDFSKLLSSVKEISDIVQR

For the compound `Cc1cccc(-c2nn3c(c2-c2ccnc4ccc(C(N)=O)cc24)CCC3)n1`, the ΔTm (in general, the shift of the melting midpoint relative to a reference) in experiment [1] was 1.72 °C; in experiment [2], 0.75 °C; in experiment [3], 3.53 °C; in experiment [4] it was 3.04 °C; in experiment [5] it was 0.51 °C; in experiment [6] it was -0.95 °C.

Regarding `CN(C)[C@H]1CC[C@H](Nc2ncc3ncnc(Nc4ccc(F)c(Cl)c4)c3n2)CC1`, the ΔTm in experiment [1] was determined as 3.21 °C; in experiment [2], 1.27 °C; in experiment [3], 1.07 °C; in experiment [4] it was 1.75 °C; in experiment [5], 0.51 °C; in experiment [6], 0.2 °C.

For `Cc1nn(-c2ccccc2)c(Nc2ccccc2C(=O)O)c1-c1cc2nccnc2c(F)c1F`, the ΔTm in experiment [1] is -0.68 °C; in experiment [2], 0.56 °C; in experiment [3], 0.22 °C; in experiment [4], 1 °C; in experiment [5], 0.47 °C; in experiment [6] it was 0.69 °C.

Turning to `C[C@@H]1CN(CC(=O)N2CC(C)(C)c3nc(CO)c(Cc4ccc(F)cc4)cc32)[C@@H](CN2CCOC[C@H]2C)CN1`, the thermal shift (ΔTm) in experiment [1] is 0.35 °C; in experiment [2], 0.82 °C; in experiment [3], -0.16 °C; in experiment [4], -0.02 °C; in experiment [5] it was 0.01 °C; in experiment [6], -0.39 °C.

Regarding `CN1C(=O)c2c(nn(Cc3ccc(-c4cccc(F)n4)cc3)c2Nc2ccccc2)N2C1=N[C@@H]1CCC[C@@H]12`, the ΔTm in experiment [1] was 0.4 °C; in experiment [2], 0 °C; in experiment [3], 0.16 °C; in experiment [4], 3.99 °C; in experiment [5], -0.56 °C; in experiment [6], -0.49 °C.

Turning to `Cc1cc(OCc2nc3ccccc3s2)ccc1NC(=O)Nc1ccc(Cl)c(Cl)c1`, the ΔTm in experiment [1] is 0.33 °C; in experiment [2] it was 1.38 °C; in experiment [3], -0.26 °C; in experiment [4], -1.81 °C; in experiment [5] it was -0.19 °C; in experiment [6], 0.13 °C.

Turning to `COc1cc(N(C)c2ccnc3ccc(C(F)(F)F)cc23)cc(OC)c1OC`, the ΔTm in experiment [1] is 0.48 °C; in experiment [2], -0.12 °C; in experiment [3], 1.1 °C; in experiment [4], -0.36 °C; in experiment [5], 0.28 °C; in experiment [6], -0.2 °C.

Take `Cc1nc(-c2ccc(C(F)(F)F)cc2)sc1C(=O)NCc1ccc(OC(C)(C)C(=O)O)cc1`: the ΔTm was 0.61 °C in experiment [1]; 0.76 °C in experiment [2]; 0.63 °C in experiment [3]; -0.64 °C in experiment [4]; 0.34 °C in experiment [5]; 0.59 °C in experiment [6].

Take `COc1ccc(-c2csc(NC(=O)[C@H]3CCCCN3S(=O)(=O)c3ccc(C)cc3)n2)cc1`: the ΔTm is 0.82 °C in experiment [1]; 0.77 °C in experiment [2]; 2.05 °C in experiment [3]; 9.29 °C in experiment [4]; -0.89 °C in experiment [5]; 0.39 °C in experiment [6].

`CCN(C)C(=O)c1ccc2c(c1)NC(=O)/C2=C(\NC1CCN(C)CC1)c1ccccc1`: the ΔTm in experiment [1] is -0.14 °C; in experiment [2] it was 0.01 °C; in experiment [3], 0.23 °C; in experiment [4], 2.01 °C; in experiment [5] it was 0.03 °C; in experiment [6], -0.37 °C.

Consider `CO[C@H]1C[C@@H]2CC[C@@H](C)[C@@](O)(O2)C(=O)C(=O)N2CCCC[C@H]2C(=O)O[C@H]([C@H](C)C[C@@H]2CC[C@@H](O)[C@H](OC)C2)CC(=O)[C@H](C)/C=C(\C)[C@@H](O)[C@@H](OC)C(=O)[C@H](C)C[C@H](C)/C=C/C=C/C=C/1C`, for which the ΔTm in experiment [1] was 0.32 °C; in experiment [2] it was -0.19 °C; in experiment [3] it was -0.1 °C; in experiment [4], -0.7 °C; in experiment [5] it was -0.72 °C; in experiment [6] it was -0.26 °C.

Regarding `O=C(O)C[C@H]1CC[C@H](c2ccc(NC(=O)c3nnc(Nc4ccc(F)c(F)c4)o3)cc2)CC1`, the ΔTm in experiment [1] was -0.04 °C; in experiment [2], 0.24 °C; in experiment [3] it was -0.9 °C; in experiment [4], -0.67 °C; in experiment [5], -2.59 °C; in experiment [6] it was 0.92 °C.

For `CN1CCN(C(=O)c2ccc(N(C)c3ncc(C(F)(F)F)c(N[C@@H]4CCC[C@@H]4C(N)=O)n3)cc2)CC1`, the ΔTm in experiment [1] is -0.2 °C; in experiment [2], 0.48 °C; in experiment [3], 0.31 °C; in experiment [4], 0.51 °C; in experiment [5] it was 0.25 °C; in experiment [6], -0.13 °C.

Turning to `C/C=C1\C(=O)CC2C3CCC4=CC(=O)CC[C@]4(C)C3CC[C@]12C` (stereo not given in full), the thermal shift (ΔTm) in experiment [1] is 0.07 °C; in experiment [2], -0.3 °C; in experiment [3] it was 0.63 °C; in experiment [4], -1.05 °C; in experiment [5], 0.47 °C; in experiment [6], -1.78 °C.

Turning to `Nc1ncnc2c1ccn2[C@@H]1O[C@H]([C@@H](O)c2ccccc2)[C@@H](O)[C@H]1O`, the shift in melting temperature (ΔTm) in experiment [1] is 0.21 °C; in experiment [2], 0.7 °C; in experiment [3] it was 0.65 °C; in experiment [4] it was -0.88 °C; in experiment [5] it was 0.25 °C; in experiment [6] it was -1.22 °C.

On to `O=C(O)c1ccc(OCCCc2ccc(OCCCCOC3CCCCC3)cc2)c(C(=O)NC2CCCC(C(=O)O)C2)c1` (stereo not given), for which the ΔTm in experiment [1] is -0.97 °C; in experiment [2], -0.34 °C; in experiment [3] it was 0.18 °C; in experiment [4] it was -0.84 °C; in experiment [5], -0.39 °C; in experiment [6], -1.1 °C.

In the case of `CCS(=O)(=O)c1ccc(OC)c(Nc2ncc(-c3cccc(F)c3)o2)c1`, the ΔTm was 2.1 °C in experiment [1]; 0.14 °C in experiment [2]; -0.13 °C in experiment [3]; -1.15 °C in experiment [4]; 0.11 °C in experiment [5]; 0.2 °C in experiment [6].

For the compound `C=CC(=O)Nc1ccc(C(=O)Nc2[nH]nc3c2CN(C(=O)N[C@H](CN(C)C)c2ccccc2)C3(C)C)cc1`, the ΔTm in experiment [1] turned out to be 4.89 °C; in experiment [2] it was 3.53 °C; in experiment [3] it was 1.06 °C; in experiment [4], 6.48 °C; in experiment [5] it was 6.56 °C; in experiment [6], 7.89 °C.

In the case of `C[C@H](NC(=O)c1cc(Cl)ccc1Oc1ccc(F)cc1)c1ccc(C(=O)O)cc1`, the ΔTm in experiment [1] was -0.11 °C; in experiment [2], 0.27 °C; in experiment [3], -2.45 °C; in experiment [4], 0.51 °C; in experiment [5], 0.18 °C; in experiment [6] it was -0.14 °C.

As for `C[C@@H](COCCC(=O)N1CCN(c2ncc(C(F)(F)F)cn2)CC1)Nc1cn[nH]c(=O)c1C(F)(F)F`, the ΔTm in experiment [1] is 0.32 °C; in experiment [2] it was 0.9 °C; in experiment [3], -0.05 °C; in experiment [4] it was -0.82 °C; in experiment [5], 0.42 °C; in experiment [6], -0.45 °C.

Regarding `CN1CCN(C(=O)c2ccc3cc2OCCOCCNc2ccn4ncc-3c4n2)CC1`, the ΔTm is 1.92 °C in experiment [1]; 0.81 °C in experiment [2]; 0.3 °C in experiment [3]; 0 °C in experiment [4]; 0.5 °C in experiment [5]; 3.85 °C in experiment [6].

With `COC[C@@H](C)N[C@H]1CC[C@H](Nc2cc(-c3cccc(NCC4(C#N)CCOCC4)n3)c(Cl)cn2)CC1`, the ΔTm in experiment [1] was 0.33 °C; in experiment [2] it was -1.43 °C; in experiment [3] it was 0.03 °C; in experiment [4], -0.08 °C; in experiment [5], 0.43 °C; in experiment [6], 0.38 °C.

As to `CCCCC/C=C/C=C1/C(=O)C=C[C@@H]1C/C=C\CCCC(=O)O`, the ΔTm was -2.05 °C in experiment [1]; -0.61 °C in experiment [2]; -0.75 °C in experiment [3]; -0.25 °C in experiment [4]; -0.53 °C in experiment [5]; -1.52 °C in experiment [6].

Regarding `Cc1cc(CN)cc(C)c1-c1ncn(C)c1-c1ccnc2cc(F)ccc12`, the ΔTm was -0.08 °C in experiment [1]; 0.32 °C in experiment [2]; 0.37 °C in experiment [3]; -0.11 °C in experiment [4]; 0.29 °C in experiment [5]; 0.25 °C in experiment [6].

Regarding `Cc1nsc(Nc2cnc(C(F)(F)F)cn2)c1C(=O)Nc1ccc(O[C@H]2CCCN(CC(F)(F)F)C2)nc1`, the ΔTm was 0.72 °C in experiment [1]; 1.68 °C in experiment [2]; 0 °C in experiment [3]; -3.09 °C in experiment [4]; 0 °C in experiment [5]; 2.24 °C in experiment [6].
